In PubChem BioAssay AID624330 (Southern Research Specialized Biocontainment Screening …, 2012) one finds inhibition data, which are given here for 70 molecules.

About 2,100 (0.62%) of roughly 340,000 compounds were called active. Not all results are given here. Entries with a potency or affinity are not part of this list. Unmarked numbers belong to inactive results.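 The calls were made as follows: active = first-screen hits whose inhibition reached a set limit at any dose in the follow-up dose series; inconclusive = inhibition above the set first-screen limit but never retested; inactive = the rest.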

The test deals with Rac GTPase-activating protein 1 (Homo sapiens) (UniProt Q9H0H5). Put plainly: MgcRacGAP GTPase-activating activity inhibitors, confirmation, biochemical, ADP Hunter fluorescence, primary and confirmatory (AID 624330).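 Also: fluorescence reports GDP produced by GAP-driven GTP hydrolysis.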 The conditions noted are these: MgcRacGAP-stimulated Rac1 GTP hydrolysis, at 30 µM, stronger effect = higher value, GST-tagged Rac1 F28L mutant substrate.
Chain of Rac GTPase-activating protein 1 (Homo sapiens) (Q9H0H5 whole entry, looked up): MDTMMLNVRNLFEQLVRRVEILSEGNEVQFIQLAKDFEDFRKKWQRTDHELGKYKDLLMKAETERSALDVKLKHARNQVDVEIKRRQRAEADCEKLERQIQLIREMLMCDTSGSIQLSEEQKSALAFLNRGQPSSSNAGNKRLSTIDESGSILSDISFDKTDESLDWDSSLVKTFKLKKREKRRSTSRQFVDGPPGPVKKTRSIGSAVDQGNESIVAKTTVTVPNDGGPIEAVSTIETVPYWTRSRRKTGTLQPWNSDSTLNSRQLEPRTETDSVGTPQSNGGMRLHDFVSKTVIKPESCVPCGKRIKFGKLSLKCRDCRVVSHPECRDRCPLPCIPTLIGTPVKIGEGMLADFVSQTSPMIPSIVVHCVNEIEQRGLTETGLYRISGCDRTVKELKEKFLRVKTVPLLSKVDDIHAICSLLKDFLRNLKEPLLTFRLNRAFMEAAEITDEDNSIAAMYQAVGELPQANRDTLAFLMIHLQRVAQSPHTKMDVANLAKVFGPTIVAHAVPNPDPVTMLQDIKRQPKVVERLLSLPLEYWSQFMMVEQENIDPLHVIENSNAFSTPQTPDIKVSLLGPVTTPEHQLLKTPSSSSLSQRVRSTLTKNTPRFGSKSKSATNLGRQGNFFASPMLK
For the molecule `CCCn1c(N2CCN(C(=O)/C=C/C(=O)O)CC2)nc2ccccc21`, the inhibition is 10.8%.
For the molecule `NC(=O)COC(=O)CCSc1ccc(Cl)cc1`, the inhibition is 5.12%.
Regarding `COC/C=C/C1=CC2=CC(=O)C(C)(OC(=O)c3cnc4ccccc4n3)C(=O)C2=CN1Cc1ccco1` (stereo not given), the inhibition was 11%.
For `COc1nonc1NC(=O)CSc1nc2ccccc2[nH]1`, the inhibition is 9.74%.
The same measure for `Oc1cccc(Nc2c3ccccc3nc3ccccc23)c1`: 16.7%; for `c1ccc(Nc2cccc(Nc3ccccc3)c2)cc1`: 19.8%.
As for `OC1(CC#CCN2CCCCC2)c2ccccc2-c2ccccc21`, the inhibition is 11.1%.
The same measure for `O=C(c1ccco1)N1N=C2CCCCCC2C1(O)C(F)(F)F` (stereo not given): 1.94%.
`Cc1ccc(OCCOCCN2CCN(C)CC2)c([N+](=O)[O-])c1`: the inhibition is 31.9%.
With `C=CCNCCCCOc1ccc(C)cc1[N+](=O)[O-]`, the inhibition is 14%.
On to `Cc1ccc(OCCN2CCNCC2)c([N+](=O)[O-])c1`, for which the inhibition was 21.6%.
Consider `Cc1ccc(OCCOCCNC(C)(C)C)c([N+](=O)[O-])c1`, for which the inhibition was 29.6%.
As for `Cc1cc(C)n(CCCN2CCC(C(=O)Nc3cccc(-c4cccc(F)c4)c3)CC2)n1`, the inhibition is 11.5%.
`Cc1ccccc1C(=O)NC1CC2CCCC(C1)N2Cc1ccccc1Cl` (stereo not given): the inhibition is 11.5%.
The same measure for `Cc1c(C(=O)NCC(c2ccco2)N(C)C)oc2c(Cl)cccc12` (stereo not given): 5.84%; for `COc1cc2c(cc1OC)C1=C(C#N)CC/C(=N\S(=O)(=O)c3cccc(Cl)c3)N1CC2`: 4.99%.
On to `CC(C)CNC(=O)CN1C(=O)NC2(CCc3ccccc32)C1=O` (stereo not given), for which the inhibition is 10.8%.
`CN1C(=O)/C(=C/C=C2\SCCN2C)OC1=S`: the inhibition is 8.62%.
Turning to `CN1CCS/C1=C\C=C1/SC(=S)N(CC(=O)O)C1=O`, the inhibition is 16.9%.
Take `CN1C(=O)/C(=C\C=C2/CCCN2C)N(C)C1=S`: the inhibition was 28.8%.
Turning to `CCN1C(=O)/C(=C/C=C2/CCCN2C)OC1=S`, the inhibition is 5.72%.
On to `Cc1ccc(S(=O)(=O)N2CCN(CN3C(=O)CC4(CCCC4)C3=O)CC2)cc1`, for which the inhibition is 1.32%.
`CCOc1ccc(/C=N/n2nnnc2N)cc1OCC`: the inhibition is 9.77%.
For `C=CCOc1ccc(/C=N/n2nnnc2N)cc1OC`, the inhibition is 12.5%.
In the case of `COc1ccc(/C=N/n2nnnc2N)cc1OC`, the inhibition is 8.91%.
Turning to `COc1cc(/C=N/n2c(C3CCCCC3)n[nH]c2=S)cc(Br)c1O`, the inhibition was 12.6%.
Turning to `COc1cc(/C=N/n2c(C3CCCCC3)n[nH]c2=S)cc(OC)c1O`, the inhibition was 15.8%.
Consider `COc1cc(/C=N/n2nnnc2N)ccc1OC(C)=O`, for which the inhibition is 23.6%.
The value for `O=C(/C=C\c1ccco1)NC(=S)Nc1ccccc1O` was 15.2%; that for `COc1cccc(NC(=S)NC(=O)c2cccnc2)c1` was 13.8%.
As for `CN(C)C1=NCCN1CCCC1CCCC1`, the inhibition was 4.05%.
`CC(C)N(Cc1nccn1C)C(=O)C1CCC(=O)N(CCc2ccccc2)C1` (stereo not given): the inhibition was 12.2%.
Take `Cc1ccc(/C(N)=N/OC(=O)CCCc2ccccc2)cc1`: the inhibition was 7.16%.
For the molecule `COc1ccc2c(N)c(C(=O)NN)[nH]c2c1`, the inhibition was 27.6%.
The same measure for `CCOC(=O)Nc1c(C(=O)OC)[nH]c2cccc(OC)c12`: 9.48%; for `COC(=O)c1cc(S(=O)(=O)NC2CCC(C)CC2)cn1C` (stereo not given): 0.48%; for `Cc1ccc(OCCC(=O)OCC(=O)NC(=O)NCc2ccccc2)cc1`: 3.66%.
With `CN=c1scc(C)n1/N=C/c1ccc2c(c1)OCO2`, the inhibition is 18.6%.
As to `CN=c1scc(-c2cccs2)n1/N=C/c1ccccc1O`, the inhibition is 23.1%.
In the case of `Cc1ccc(CN2CCN(/N=C/c3ccc(O)c(O)c3)CC2)cc1`, the inhibition is 31.8%.
The same measure for `CCN=c1scc(C)n1/N=C/c1ccsc1`: 25.8%; for `CN=c1scc(C)n1/N=C/c1ccc(O)c(O)c1O`: -36.1%.
For `Cc1nnc(C)n1/N=C/c1ccc(O)cc1`, the inhibition was 13%.
On to `Cn1nnnc1SCCNCc1cccnc1`, for which the inhibition is -1.39%.
The value for `COC(=O)c1ccc(NC(=O)C(=O)N2CCN(C(=S)Nc3cccc(OC)c3)CC2)cc1` was 7.83%; that for `Cc1ccc(C)c(C(=O)C(C)Sc2nc3nn(-c4ccccc4)c(=O)c-3c3n2CCCCC3)c1` (stereo not given) was -2.59%; that for `Cc1ccc2nsnc2c1NC(=O)COc1ccccc1F` was 11.1%.
Regarding `O=C(/C=C/c1ccco1)NCCc1ccccc1`, the inhibition is 6.75%.
The value for `O=C(/C=C/c1ccco1)NC(=S)Nc1ccccc1` was 10.7%; that for `CC(=O)c1ccc(NC(=S)NC(=O)/C=C/c2ccco2)cc1` was 21.8%.
As to `O=C(O)CCCCCNC(=O)/C=C/c1ccco1`, the inhibition is 5.1%.
On to `COc1ccccc1OCC(=O)Nc1cc(C(F)(F)F)ccc1-n1cncn1`, for which the inhibition is 0.07%.
Take `COc1cccc(C#Cc2c(C=O)n(C)c3ccccc23)c1`: the inhibition was 8.82%.
The value for `Cc1cn(CC(=O)NCc2ccc(N(C)C)cc2)c(=O)[nH]c1=O` was 11.4%; that for `CCOc1ccc(CNC(=O)c2ccc3c(c2)N(CC)CCS3)cc1` was 14%.
With `c1ccc(Nc2cccc3c(Nc4ccccc4)cccc23)cc1`, the inhibition was 8.14%.
The same measure for `Nc1cccc(Nc2ccccc2)c1`: 8.97%; for `Nc1cc(C(=O)O)ccc1Nc1ccccc1`: 25.7%.
On to `O=C(O)c1ccccc1Nc1cccc(C(F)(F)F)c1`, for which the inhibition is 8.9%.
For the molecule `Nc1ccc(Nc2ccccc2N)cc1`, the inhibition was 24.3%.
Regarding `Nc1cc(C(F)(F)F)ccc1Nc1ccccc1`, the inhibition is 6.27%.
With `CCOc1cc(N2CCOCC2)c(OCC)cc1NC(=O)COC(=O)c1ccc(Cl)nc1`, the inhibition was 1.55%.
As to `O=C(Nc1cccc(-c2csc(Nc3ccc(Cl)cc3)n2)c1)c1ccccc1`, the inhibition is 2.45%.
The value for `N#Cc1c(-c2ccccc2)cc(C2CC2)nc1SCC(=O)O` was 12.8%; that for `Oc1cccc(/C=N/Nc2nn3cnnc3c3ccccc23)c1` was 24.6%; that for `COc1cccc(/C=N/Nc2nn3cnnc3c3ccccc23)c1O` was 7.65%.
`COc1cc(/C=N\Nc2nncn2N)ccc1OC(C)=O`: the inhibition was -4.26%.
For the molecule `COc1ccc(/C=N/Nc2nn3cnnc3c3ccccc23)cc1`, the inhibition was 13.1%.
Take `COc1cccc(/C=N/Nc2nn3cnnc3c3ccccc23)c1`: the inhibition is 19.3%.
`COc1ccc(OC)c(/C=N/Nc2nncn2/N=C/c2cc(OC)ccc2OC)c1`: the inhibition was 6.03%.
